# AID504770: E. coli YBA685 growth inhibition, screen for V. cholerae RctB inhibitors. z-score (test concentration not listed). E. coli YBA685 rctB-dependent plasmid, OD600 growth, 3 h; active compounds read low. 0.27% of 130,000 active. AID 504770; in the data active means z-score below about -2, passing the limit was not always enough
# Mtb MenB inh: Mtb MenB enzyme inhibition; 0.43% of 100,000 active; MenB enzyme assay, absorbance read-out; AID 540299; inhibition, % (concentration not given with the values); P9WNP5; in the data active means inhibition above about 21%, passing the limit was not always enough
# Target sequence (P9WNP5 whole entry, looked up): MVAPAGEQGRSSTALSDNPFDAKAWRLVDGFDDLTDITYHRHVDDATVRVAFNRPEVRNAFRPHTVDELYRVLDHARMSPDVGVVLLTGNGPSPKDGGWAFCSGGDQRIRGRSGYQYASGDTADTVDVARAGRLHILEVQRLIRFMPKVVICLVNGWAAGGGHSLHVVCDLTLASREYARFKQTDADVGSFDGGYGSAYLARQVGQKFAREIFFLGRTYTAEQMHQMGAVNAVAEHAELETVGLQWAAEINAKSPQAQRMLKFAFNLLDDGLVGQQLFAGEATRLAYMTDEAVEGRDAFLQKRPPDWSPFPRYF
# MbtI inh: MbtI salicylate synthase inhibition; P9WFX0; purified MbtI enzyme, fluorescence intensity read-out; inhibition, % (no concentration beside the values); 0.89% of 100,000 active; in the data active means inhibition mostly above about 56%, no sharp cut-off; inactive means mostly below about 77%
# PV pol inh: inhibitors of poliovirus RNA polymerase binding and polymerization; P03300; poliovirus polymerase elongation, fluorescence polarization; active compounds read low; % elongation, % (compound at 16.7 µg/mL); 0.66% of 150,000 active; AID 588519; in the data active means % elongation below about 90%
# Starred values were filed as active, the others as inactive; . = no result shown. Hits are enriched below; roughly 1.5% of the tested compounds scored in any of these assays.
SMILES,AID504770,Mtb MenB inh,MbtI inh,PV pol inh
c1ccc(OCCSC2=NCCN2)cc1,-1.4,-37,89*,101
S=c1nc(-c2cccs2)[nH][nH]1,-0.25,-58,123,69*
CSc1ccc(S(=O)(=O)N(C)C)cc1,-0.45,-10,-13,101
O=c1c2c(nc3cc(-c4ccco4)[nH]n13)CCCC2,0.35,33*,89,104
CSc1cccc(NC(=O)Cn2nc(SC)c(S(=O)(=O)c3ccccc3)c2N)c1,0.3,-7,-8,100
CCN1CCCc2cc(O)ccc21,0.15,.,98*,.
Cc1ccc(C(=O)CC(C(=O)O)N2CCN(C)CC2)cc1 (stereo not given),-1.3,31*,.,104
COc1ccc(OC)c(NC(=S)NCCN2CCOCC2)c1,0.2,-4,26,102
COC(=O)c1cc(-c2ccc(Cl)cc2)on1,-0.4,26,.,101
O=C(CSc1ccc(Cl)cc1)c1cc2ccccc2o1,-0.6,.,20,103
CCn1c(SCC(=O)c2cc(C)n(CC3CCCO3)c2C)nnc1-c1ccccc1 (stereo not given),-0.75,-25,-7,104
COC(=O)c1c(NC(=O)C2CCCC2)sc2c1CCCC2,2.5,-16,.,82*
O=C(CSc1nnc(Cc2ccccc2)o1)c1ccccc1,-0.35,7,-6,102
CC1=NN(c2nc3ccccc3[nH]2)C(=O)C1Cc1ccccc1 (stereo not given),-0.85,-74,76*,107
Cc1nc(N)[nH]c(=O)c1CCC(=O)O,-0.2,-12,-5,105
CC1=NN(c2ccccc2)C(=O)/C1=C\c1ccccc1CC(=O)O,-0.6,-20,-21,100
Oc1c(C(c2cccs2)N2CCCCC2)ccc2cccnc12 (stereo not given),0.1,-76,97*,135
C=CCn1c(COc2ccc(CC)cc2)nnc1SCC(=O)c1cc(C)n(CCOC)c1C,-2.4,-25,1,101
CCOc1ccccc1NC(=O)/C=C/C(N)=O,-0.8,.,.,.
COc1ccccc1CNC(=O)c1ccccc1SC,2.3,-34,59*,103
Cc1ccc(S(=O)(=O)Nc2cc(Sc3ncn[nH]3)c(O)cc2C)cc1,0.7,3,54*,111
CC(C)c1ccc(C=C2C(=O)NC(=O)NC2=O)cc1,-2.3,-7,6,77*
O=C(c1ccccc1)c1ccccc1NC(=O)c1ccccc1C(=O)O,.,.,.,112
CCCCn1c(=O)[nH]c(=O)c2c1nc(CNc1ccc(Cl)cc1)n2CCC(C)C,0.85,-3,16,105
CN(C(=O)CSc1nncn2c1cc1sccc12)c1ccccc1,-0.5,33*,6,98
SMILES,AID504770,Mtb MenB inh,MbtI inh,PV pol inh
Cc1cc(C)c2c(-c3ccccc3)[nH]nc2n1,-0.85,.,-57,.
O=C(Cc1nc2ccccc2[nH]1)Oc1ccccc1,-1.6,7,.,75*
COC(=O)c1cc(-c2ccccc2)sc1NC(=O)C1CCCO1 (stereo not given),-0.85,-33,.,85*
Cc1nnc(SCC(=O)Nc2ccc(Cl)cc2Cl)n1C,-0.15,.,-13,101
O=C(Sc1ccc(Cl)cc1)N1CCOCC1,0.7,.,.,.
CS(=O)(=O)c1ncc(Cl)c(C(=O)Nc2cccc(Cl)c2)n1,-0.95,10,81*,102
Cc1nc2ccccc2nc1Oc1ccc(Cl)c(F)c1,-0.35,.,.,.
Cc1nc2c(c(C)nn2-c2ccccc2)c(C)c1CCC(=O)N1CCc2ccccc21,0.15,.,.,.
O=S(=O)(c1ccc2oc(=S)n(CN3CCOCC3)c2c1)N1CCOCC1,-0.3,-2,77,62*
CCC(=O)N(c1n[nH]c(=S)s1)C1CC1,-0.65,-13,91*,.
O=C(O)C1C2C=CC3(CN(c4ccc(Cl)c(F)c4)C(=O)C13)O2 (stereo not given),2,8,.,100
O=C1C=CC(=NS(=O)(=O)c2ccc(F)cc2)C=C1,-1.7,21,98*,100
COc1ccc(CCC(O)C2(O)CCCCC2)cc1 (stereo not given),1.8,-18,.,101
CCOC(=O)C1CCCN(Cn2nnn(-c3ccc(OC)cc3)c2=S)C1 (stereo not given),0.55,11,63*,79*
CN(C)CCNCc1ccc(-c2ccccc2)o1,-0.5,61*,13,102
C/C(=N\NC(=S)Nc1ccccc1C)c1ccc(O)cc1,0.45,-59,93,75*
N#CSc1ccc(NCCO)cc1C(F)(F)F,-0.2,-31,58*,103
Cc1ccc(C2=NN=C(NC(=O)CSc3nnc(C)s3)SC2)cc1,-0.8,8,84*,99
Fc1ccc(-c2nnc3ccc(N4CCN(C(=S)NCc5ccccc5)CC4)nn23)cc1,0.8,-30,59,101
CCN1CCOC(CC(=O)Nc2ccccc2C)C1=O (stereo not given),0.8,-6,75*,105
CN(C)c1ccc(/C(N)=N/O)cc1,0,.,-1,.
CCNC(=S)NCc1ccc2c(c1)OCO2,-1.4,-26,-9,106
CCn1cc(C(=O)O)c(=O)c2cc(F)c(N3CCN(C(=S)NC(=O)c4c(-c5ccccc5)noc4C)CC3)cc21,-0.7,-12,-42,102
COc1ccc(C2(CNC(=O)c3ccco3)CCOCC2)cc1,0.15,-13,.,78*
CCOC(=O)Cc1csc(CS(=O)(=O)c2ccc(Cl)cc2)n1,-0.1,.,.,.
SMILES,AID504770,Mtb MenB inh,MbtI inh,PV pol inh
CNc1nc(-c2ccc3c(c2)CCN3C(=O)C(C)C)cs1,1.9,35*,14,103
COc1ccccc1N1CCN(S(=O)(=O)c2ccc3[nH]c4c(c3c2)CCCCC4)CC1,-0.6,15,35,100
CCOC(=O)/C(C#N)=C\N1CCOCC1,-0.25,-1,11,102
CC(NC(=O)c1cc(=O)c2ccccc2o1)C(c1ccccc1)N1CCOCC1 (stereo not given),-0.55,-13,-2,105
CC1=NNc2nc3c(c(=O)[nH]c(=O)n3C)n2C1,1.1,-11,-10,101
O=C(COC(=O)c1ccc(Br)cc1)NCc1ccccc1,-0.1,.,-3,100
COC(=O)C1=C(C)NC(C)=C(C(=O)OC)C1c1cc2ccc(OC)cc2[nH]c1=O,0.3,-11,-64,102
COc1ccccc1-n1nnc(C(=O)N2CCCC2)c1N,1.4,31*,0,102
Cn1c(=S)[nH]c2cc(S(N)(=O)=O)ccc21,0.25,-9,67,90*
COc1cc(CNC(C)(C)C)ccc1OCC(=O)NC(C)(C)C,0.05,-5,-26,105
CCOC(=O)c1cc(-c2ccccn2)nc2c1c(=O)n(CC(=O)OC)c(=O)n2Cc1ccccc1,-0.65,-15,10,81*
c1ccc(N2CN3CN2CN3c2ccccc2)cc1,1.5,-4,-220,104
NC(=S)NN=C1C2CC3CC(C2)CC1C3,-0.85,-20,51,82*
O=C(O)CN1C(=O)Cc2ccccc2C1=O,0.25,-37,-4,24*
